Holding throughout (assay): PBM binding z-score (relative to random genomic background probes); higher = stronger binding; sequences stand for … in GC…GCGATTGACAGCGTAGAATGAAGG
Experiment [1] has as its system FXR:RXRa (NR concentration 270 nM, RXRa partner concentration 90 nM). Summed up:
(§1)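 Antibodies against each partner of ligand-free nuclear receptor dimers (one per run) detected binding on custom Agilent 4×180K protein-binding microarrays after 1 h incubation. The double-stranded probes had 34-nt variable regions carrying direct-repeat seeds, single-nucleotide variants, half-site ablations and random human genomic background sequences. Binding z-scores, from regression-normalized fluorescence, use the random background probes as reference.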

In experiment [2] the test system is LXRa:RXRa (NR concentration 270 nM, RXRa partner concentration 90 nM). The method in brief: as §1
Experiment [3] relates to LXRa homodimer (NR concentration 270 nM). The method in brief:
as §1

In experiment [4] the test system is LXRb:RXRa (NR concentration 270 nM, RXRa partner concentration 90 nM). Summed up:
as §1

Experiment [5] concerns LXRb homodimer (NR concentration 270 nM). Summed up:
as §1

Experiment [6] deals with PPARa:RXRa (NR concentration 270 nM, RXRa partner concentration 90 nM). The method in brief:
as §1

Experiment [7] relates to PPARg:RXRa (NR concentration 180 nM, RXRa partner concentration 90 nM). Summed up:
as §1

For experiment [8], the system named is PPARg:RXRa 270nM:90nM, anti-RXR (NR concentration 270 nM, RXRa partner concentration 90 nM). Summed up:
as §1

Experiment [9] deals with PPARg:RXRa 30nM:10nM, anti-RXR (NR concentration 30 nM, RXRa partner concentration 10 nM). The method in brief:
as §1

The test system of experiment [10] is PPARg:RXRa 90nM:30nM, anti-RXR (NR concentration 90 nM, RXRa partner concentration 30 nM). Summed up: as §1
Experiment [11] deals with PPARg:RXRa DBDmut IVT, anti-RXR (DBD mutation: RXRa K156A/R161A, NR concentration 270 nM, RXRa partner concentration 90 nM). The method in brief: as §1
For experiment [12], the system named is PPARg:RXRa IVT, anti-PPARg (NR concentration 270 nM, RXRa partner concentration 90 nM). The method in brief: as §1
For experiment [13], the system named is PPARg DBDmut:RXRa IVT, anti-PPARg (DBD mutation: PPARg1 K132A/R137A, NR concentration 270 nM, RXRa partner concentration 90 nM). The method in brief:
as §1

Experiment [14] relates to PPARg DBDmut IVT, anti-PPARg (DBD mutation: PPARg1 K132A/R137A, NR concentration 270 nM). Summed up:
as §1

For experiment [15], the system named is PPARg homodimer (NR concentration 180 nM). The method in brief:
as §1

Experiment [16] deals with PXR:RXRa (NR concentration 270 nM, RXRa partner concentration 90 nM). Summed up: as §1
The test system of experiment [17] is PXR homodimer (NR concentration 270 nM). Summed up: as §1
The subject of experiment [18] is RARa:RXR (NR concentration 270 nM, RXRa partner concentration 90 nM). The method in brief:
as §1

In experiment [19] the test system is RARa homodimer (NR concentration 270 nM). Summed up: as §1
The test system of experiment [20] is RARb:RXRa (NR concentration 270 nM, RXRa partner concentration 90 nM). Summed up: as §1

PBM binding z-score data for seven sequences are collected here from the supplement of paper PMC6555819.

Take GCTGCTAGGTCAGGTTGGTCCGCTAACGGGTACG: the PBM binding z-score in [1] was 1.45; in [2] it was 0.788; in [3], -0.309; in [4], 0.439; in experiment [5], 0.221; in [6] it was 1.46. The PBM binding z-score is 0.195 in experiment [7]; 0.764 in experiment [8]; -0.421 in experiment [9]; 0.25 in experiment [10]; 2.43 in [11]; 2.33 in [12]. The PBM binding z-score in experiment [13] was -0.695; in experiment [14], -0.237; in [15] it was 0.526; in experiment [16], 0.421; in experiment [17], -0.826; in experiment [18], 0.786. Further, the PBM binding z-score in experiment [19] was -0.467; in [20] it was 3.27.

Consider AGAACGAGGGCAATGAGTTGATAGAACGGGTGGC, for which the PBM binding z-score in experiment [1] is 0.324; in [2] it was 0.221; in [3], -0.321; in experiment [4], -0.103; in experiment [5] it was -0.564; in experiment [6] it was 0.984. Besides, the PBM binding z-score in experiment [7] amounted to 1.53; in [8] it was 0.857; in experiment [9], 0.188; in [10], 0.62; in experiment [11] it was 3.29; in experiment [12], 2.76. The PBM binding z-score in experiment [13] was 0.559; in experiment [14], -0.194; in experiment [15] it was 0.0958; in [16], 1.47; in [17] it was 4.31; in experiment [18], 0.324. Further, the PBM binding z-score was -0.124 in experiment [19] and 1.83 in [20].

TCTCGGAGGACACGAAAGGTCAGAGCCCGACATC: the PBM binding z-score was 2.84 in [1]; 3.75 in experiment [2]; 3.31 in experiment [3]; 3 in experiment [4]; -0.257 in experiment [5]; 3.36 in [6]. For the same sequence, the PBM binding z-score in [7] was determined as 1.57; in experiment [8], 2.78; in experiment [9] it was 2.36; in experiment [10], 2.59; in experiment [11], 1.33; in experiment [12], 1.82. The PBM binding z-score in [13] was -0.244; in experiment [14], -0.279; in experiment [15], 3.83; in experiment [16], 3.99; in experiment [17], 0.732; in experiment [18], 4.46. The PBM binding z-score in experiment [19] worked out at 1.38; in [20], 4.29.

Turning to AATACAGGGTCACTCGGCCAGAGTAGGTACGAAT, the PBM binding z-score was 6.58 in experiment [1]; 5.13 in experiment [2]; 1.19 in [3]; 4.06 in experiment [4]; 1.03 in [5]; 5.6 in experiment [6]. Also, the PBM binding z-score is 6.87 in experiment [7]; 5.81 in experiment [8]; 2.53 in experiment [9]; 4.66 in experiment [10]; 3.09 in [11]; 5.09 in [12]. For the same sequence, the PBM binding z-score in experiment [13] amounted to 2.08; in experiment [14] it was 1.63; in [15], 2.92; in experiment [16], 3.49; in experiment [17] it was 0.336; in experiment [18], 4.66. The results for the PBM binding z-score in experiment [19] and in experiment [20] were 0.723 and 4.39, respectively.

In the case of CTACCAAGGTGAAAAAGGTCGTTGATTACTATTC, the PBM binding z-score was 1.22 in experiment [1]; 1.45 in experiment [2]; 0.405 in experiment [3]; 1.86 in experiment [4]; -0.412 in experiment [5]; 2.61 in experiment [6]. The PBM binding z-score in [7] came out at 0.694; in [8] it was 1.3; in [9] it was 0.297; in experiment [10] it was 0.721; in [11], 1.42; in [12] it was 1.39. In addition, the PBM binding z-score in experiment [13] was 0.0289; in experiment [14], -0.0502; in [15], 0.878; in experiment [16], 2.31; in [17], 1.09; in experiment [18], 2.56. Besides, the figures for the PBM binding z-score in [19] and in [20] were 0.555 and 2.02, respectively.

For CTCGAAAGTTCGGTTGAGGTGAGTATACGGATAA, the PBM binding z-score was 0.279 in experiment [1]; 0.2 in experiment [2]; -0.166 in [3]; 0.297 in experiment [4]; -0.341 in experiment [5]; 0.506 in [6]. For the same sequence, the PBM binding z-score in [7] was -0.114; in [8] it was 0.109; in [9] it was -0.0109; in experiment [10] it was 0.125; in [11], -0.462; in [12] it was 0.288. Further, the PBM binding z-score in experiment [13] was -0.142; in [14], 0.0612; in experiment [15], 0.083; in [16], 1.14; in experiment [17], 0.236; in [18], 1.8. In addition, the PBM binding z-score is -0.11 in experiment [19] and 1.55 in experiment [20].

In the case of CAAACTAGGTCAAGGTCAAAGGCGGTTTGTGCCA, the PBM binding z-score in [1] came out at 6.43; in experiment [2], 5.36; in experiment [3], 3.25; in experiment [4], 4.34; in experiment [5], 1.01; in [6], 5.91. Moreover, the PBM binding z-score came out at 9.82 in [7]; 8.02 in [8]; 6.66 in experiment [9]; 8.34 in experiment [10]; 8.62 in experiment [11]; 8.69 in experiment [12]. The PBM binding z-score in experiment [13] worked out at 1.56; in experiment [14] it was 1.08; in [15], 4.11; in experiment [16], 4.86; in experiment [17], 2.19; in experiment [18], 5.36. For the same sequence, the PBM binding z-score in experiment [19] worked out at 1.25; in [20] it was 5.02.
